Screening results deposited in PubChem BioAssay by National Center for Advancing Translational Sciences (NCATS).
HT1080NT lethal – kills 2HG-producing HT-1080-NT fibrosarcoma cells; HT-1080-NT fibrosarcoma viability, CellTiter-Glo ATP luminescence, 48 h; Potency, µM (titrated, usually from 46.1 µM), most hits filed as cytotoxic; 1.6% of 360,000 active; AID 686970;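 note: NT is the 2HG producing partner of a matched IDH1 knockdown line; nearly all actives have a fitted effect of over 55% in size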
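Luminescent CellTiter-Glo readout after 48 hours of compound exposure at 37 degrees C defined viability of HT-1080-NT cells. Activity was normalized to DMSO wells and cell-free media wells; concentration-response curves were fitted and assigned curve classes.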
MCF10A rereplic – induces DNA re-replication in MCF 10a normal breast cells | MCF 10A DNA re-replication, Hoechst nuclear intensity, 48 h | Potency, µM (titrated, usually from 46.1 µM), usual class: activators | 2.9% of 350,000 active | AID 624296; note: nearly all actives have a fitted effect of over 50% in size
KB-V1 cytotox – KB-V1 MDR subline cytotoxicity; 3.4% of 400,000 active; AID 1347076; KB-V1 MDR cells viability, CellTiter-Glo, 72 h; Potency, µM (titrated, usually from 46.1 µM), actives largely listed as cytotoxic; note: nearly all actives have a fitted effect of over 60% in size
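KB-V1 cells (P-gp-expressing MDR subline of KB-3-1) in phenol-red-free DMEM with 10% FBS were exposed to library compounds over a concentration series for 72 h at 37 degrees C. Viability read by CellTiter-Glo luminescence; concentration-effect curves fitted after normalization.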
KB-3-1 cytotox – KB-3-1 parental cell cytotoxicity | Potency, µM (doses to about 46.1 µM), hits mostly cytotoxic | 1.4% of 400,000 active | KB-3-1 viability, CellTiter-Glo ATP luminescence, 72 h; note: nearly all actives have a fitted effect of over 60% in size
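Cytotoxicity in the drug-sensitive parental line KB-3-1 was scored as loss of CellTiter-Glo luminescence following 72 h incubation with compound. Values come from curve fitting of normalized concentration-response data.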
SW480 rereplic – induces DNA re-replication in SW480 colon adenocarcinoma cells | SW480 DNA re-replication, Hoechst DNA content imaging, 48 h | Potency, µM (series often up to 46.1 µM), actives largely listed as activators | 1.8% of 340,000 active; note: nearly all actives have a fitted effect of over 55% in size
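First, 250 cells per well were seeded. Next, compound or vehicle (23 nL) was pinned in, plates sat 48 hr at 37 C. Finally Hoechst was added for 40 min before fluorescence scanning.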
HT1080 IDH1KD tx – kills HT-1080 cells with IDH1 knockdown; AID 686971; Potency, µM (top dose mostly 46.1 µM), usual class: cytotoxic; HT-1080 IDH1 knockdown viability, ATP luminescence, 48 h; 2% of 360,000 active
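Knockdown cells (IDH1KD HT-1080) received compounds 2 h after plating at 750 cells/well and were kept 48 h at 37 °C in 5% FBS RPMI. A CellTiter-Glo luminescence read gave % activity for curve fitting.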
Large screens that a line does not name were inactive. Rows were chosen to be rich in hits. Some 7.9% of all compounds tested hit in one or more screens of this group. Calls come from the whole dose curve; as a rule, active = well fitted curve in the direction sought with a large enough effect; inconclusive = small, poorly fitted or top-dose-only effect, or another doubt; inactive = no such curve, though single readings can be large; an effect the other way counts as inactive or inconclusive.

O=C1OCCN1C(=O)[C@H]1[C@H](c2ccc(F)cc2)C(c2cccc(Cl)c2)=NN1c1ccc(Br)cc1	MCF10A rereplic inconclusive, KB-3-1 cytotox inconclusive, SW480 rereplic 1.3µM, HT1080 IDH1KD tx inconclusive
C[C@H]1CN([C@@H](C)CO)C(=O)Cc2cc(NC(=O)CCC(F)(F)F)ccc2O[C@H]1CN(C)S(=O)(=O)c1ccc(Cl)cc1	HT1080NT lethal 3.7µM, MCF10A rereplic 4.6µM, KB-3-1 cytotox 4.6µM, SW480 rereplic 3.3µM, HT1080 IDH1KD tx 4.6µM
O=C(Nc1cccc(NC(=O)c2cccs2)c1)c1ccc([N+](=O)[O-])o1	HT1080NT lethal 10µM, KB-V1 cytotox inconclusive, KB-3-1 cytotox 16µM, SW480 rereplic inconclusive, HT1080 IDH1KD tx 23µM
Cc1ccc(S(=O)(=O)N2CCN(c3ncnc4sccc34)CC2)cc1C	HT1080NT lethal inconclusive, MCF10A rereplic inconclusive, KB-V1 cytotox 5.17µM, KB-3-1 cytotox inconclusive, HT1080 IDH1KD tx inconclusive
COc1ccc(NC(=O)CN(C)CC(=O)Nc2ccccc2SC)cc1	KB-V1 cytotox 20.6µM
CCOc1ccc(NC(=O)CN(C)CC(=O)Nc2ccccc2SC)cc1OCC	KB-V1 cytotox 3.66µM
Cc1ccc(C(=O)Nc2nc3ccc(S(=O)(=O)N4CCCC4)cc3s2)cc1	none (no result: HT1080NT lethal, MCF10A rereplic, SW480 rereplic, HT1080 IDH1KD tx)
N#Cc1c(Cl)nsc1NCCN1CCOCC1	none
Cc1ccc(C2C3=C(NCCN=C3c3ccccc3)C(=O)N2c2ccccc2)cc1 (stereo unspecified)	HT1080NT lethal 11µM, SW480 rereplic inconclusive, HT1080 IDH1KD tx inconclusive
O=C(NC1CCCC1)c1ccc2nc(-c3ccco3)c(-c3ccco3)nc2c1	MCF10A rereplic inconclusive, KB-3-1 cytotox inconclusive, SW480 rereplic inconclusive
COc1cccc(CN(C(=O)c2ccc(C(C)(C)C)cc2)C2CCS(=O)(=O)C2)c1 (stereo unspecified)	none (no result: HT1080NT lethal, MCF10A rereplic, SW480 rereplic, HT1080 IDH1KD tx)
COc1ccc(-c2noc(CCC(=O)N3CCN(c4cccc(Cl)c4)CC3)n2)cc1	none
Cc1cc2c(cc(C(=O)OCC(=O)NCc3ccco3)n2C)s1	HT1080NT lethal 13µM, MCF10A rereplic inconclusive, KB-V1 cytotox 3.7µM, KB-3-1 cytotox 5.8µM, SW480 rereplic 10µM, HT1080 IDH1KD tx 10µM
Nc1cccc([N+](=O)[O-])c1	KB-V1 cytotox inconclusive
COC(=O)C1=CN(c2ccc(F)cc2)C=C(C(=O)OC)C1c1cccc(Br)c1	MCF10A rereplic 15µM, KB-V1 cytotox inconclusive, KB-3-1 cytotox inconclusive, SW480 rereplic 23µM
Cc1ccc(OCC(=O)Nc2ccc(S(=O)(=O)N3CCOCC3)cc2)c(Br)c1	none
Cc1ccc(S(=O)(=O)N2CCN(c3nc(-n4ccnn4)nc4ccccc34)CC2)cc1	none (no result: MCF10A rereplic, KB-V1 cytotox, KB-3-1 cytotox, SW480 rereplic)
Cc1ccc2nnc(Cl)n2n1	none
CC(C)CN(C[C@@H](OP(=O)(O)O)[C@H](Cc1ccccc1)NC(=O)O[C@@H]1CCOC1)S(=O)(=O)c1ccc(N)cc1	none (no result: HT1080NT lethal, KB-V1 cytotox, KB-3-1 cytotox, HT1080 IDH1KD tx)
Cc1nc(N)sc1-c1csc(Nc2ncccn2)n1	HT1080NT lethal inconclusive, MCF10A rereplic inconclusive, HT1080 IDH1KD tx 20.6µM
CC(/C=N/NC(=O)c1ccccc1C)=C\c1ccccc1	none
Cn1c(SCC(=O)c2ccccc2)nnc1-c1cccs1	none
Cc1cc(Cl)ccc1OCC(=O)NCCOc1nc(N2CCCCC2)nc(N2CCOCC2)n1	KB-V1 cytotox 4.1µM
CC(C)(C)OC(=O)N1CCC(c2c(C(=O)N3CCN(c4ccccc4F)CC3)cnn2C(C)(C)C)CC1	none (no result: HT1080NT lethal, MCF10A rereplic, SW480 rereplic, HT1080 IDH1KD tx)
Fc1ccc(Br)cc1C1C=C(c2ccc(Br)s2)Nc2ncnn21 (stereo unspecified)	HT1080NT lethal 1.3µM, MCF10A rereplic inconclusive, KB-V1 cytotox inconclusive, KB-3-1 cytotox inconclusive, SW480 rereplic 0.58µM, HT1080 IDH1KD tx 1.2µM
COc1ccc(C2c3c(-c4ccccc4O)n[nH]c3C(=O)N2Cc2ccco2)cc1OC (stereo unspecified)	HT1080NT lethal inconclusive
CC1(c2nnc(-c3cccc(Cl)c3)o2)CC(c2ccccc2Br)=NO1 (stereo unspecified)	none
Cc1cc(=O)oc(C)c1C(=O)OCC(=O)c1ccccc1	none
CCC(C(=O)NC1CCCC1)n1c2ccccc2c2nc(=O)cc(C)n21 (stereo unspecified)	none
O=C(CN(Cc1ccccc1)S(=O)(=O)c1ccccc1)N/N=C/c1ccccc1[N+](=O)[O-]	HT1080NT lethal inconclusive, KB-V1 cytotox 23.1µM
Cc1ccc(CC(=O)Nc2ccc(Cl)cn2)cc1	none
